Hit rate of the full screen: of about 5,500 compounds, about 2,000 (36%) were called active. About 18% were inconclusive and are not listed. Cut-off read from the data, not from the text of the source: active = normalized growth mostly below about 0.91 (no sharp cut-off); inconclusive = no clear call, values can overlap the other calls; inactive = mostly above about 0.92. The list shows a part of the results.
Assay: chemical genetic growth profiling, strain panel (AID 1159580);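 note: tested at 20 µM; growth read once vehicle control cultures reached saturation at 30 °C; 1 = growth at the plate median or of vehicle wells; lower values mean less growth of the strain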
Conditions: growth OD
[1] = S. cerevisiae deletion strains, locus YHR030C, strain SLT2, active compounds read low

Measured: normalized growth

CC12CCC(C1)C(C)(C)C2NC(=O)c1cccs1 (configuration not stated)
inactive: S. cerevisiae deletion strains, locus YAL013W, strain DEP1, active compounds read low 0.976 | S. cerevisiae deletion strains, locus YBR229C, strain ROT2, active compounds read low 1.01 | S. cerevisiae deletion strains, locus YDL101C, strain DUN1, active compounds read low 0.995 | S. cerevisiae deletion strains, locus YDL134C, strain PPH21, active compounds read low 0.991 | S. cerevisiae deletion strains, locus YDR150W, strain NUM1, active compounds read low 0.907 | S. cerevisiae deletion strains, locus YEL061C, strain CIN8, active compounds read low 1.02 | S. cerevisiae deletion strains, locus YGR078C, strain PAC10, active compounds read low 0.98 | [1] 0.848 | S. cerevisiae deletion strains, locus YHR087W, strain rtc3, active compounds read low 0.983 | S. cerevisiae deletion strains, locus YJL187C, strain SWE1, active compounds read low 0.992 | S. cerevisiae deletion strains, locus YJR043C, strain POL32, active compounds read low 0.956 | S. cerevisiae deletion strains, locus YJR075W, strain HOC1, active compounds read low 0.97 | S. cerevisiae deletion strains, locus YLR039C, strain RIC1, active compounds read low 1.03 | S. cerevisiae deletion strains, locus YLR058C, strain SHM2 (second series), active compounds read low 0.994 | S. cerevisiae deletion strains, locus YLR085C, strain ARP6, active compounds read low 0.944 | S. cerevisiae deletion strains, locus YLR262C, strain YPT6, active compounds read low 1.03 | S. cerevisiae deletion strains, locus YML094W, strain GIM5, active compounds read low 0.976 | S. cerevisiae deletion strains, locus YMR219W, strain ESC1, active compounds read low 0.988 | S. cerevisiae deletion strains, locus YMR263W, strain SAP30, active compounds read low 0.942 | S. cerevisiae deletion strains, locus YMR307W, strain GAS1, active compounds read low 0.834 | S. cerevisiae deletion strains, locus YNL153C, strain GIM3, active compounds read low 1 | S. cerevisiae deletion strains, locus YNL298W, strain CLA4 (second series), active compounds read low 0.983 | S. cerevisiae deletion strains, locus YNL322C, strain KRE1, active compounds read low 0.987 | S. cerevisiae deletion strains, locus YNR030W, strain Alg12, active compounds read low 0.995 | S. cerevisiae deletion strains, locus YOL006C, strain TOP1, active compounds read low 0.924 | S. cerevisiae deletion strains, locus YPL055C, strain LGE1, active compounds read low 0.968 | S. cerevisiae deletion strains, locus YPL241C, strain CIN2, active compounds read low 0.976 | S. cerevisiae deletion strains, locus YPR135W, strain CTF4, active compounds read low 0.858 | S. cerevisiae strains, strain wild type, active compounds read low 0.954

C[N+](C)(CCOc1ccccc1)Cc1ccccc1
inactive: [1] 0.888 | S. cerevisiae deletion strains, locus YOR231W, strain MKK1, active compounds read low 0.887
active: S. cerevisiae deletion strains, locus YHR079C, strain IRE1, active compounds read low 0.844 | S. cerevisiae deletion strains, locus YJL095W, strain BCK1, active compounds read low 0.869 | S. cerevisiae deletion strains, locus YJR066W, strain TOR1, active compounds read low 0.799 | S. cerevisiae deletion strains, locus YLR113W, strain HOG1, active compounds read low 0.805 | S. cerevisiae deletion strains, locus YNL183C, strain NPR1, active compounds read low 0.788 | S. cerevisiae deletion strains, locus YPL256C, strain CLN2, active compounds read low 0.812

Reference: PubChem BioAssay AID1159580 (chemical genetic matrix, 2015)
